# Laboratory results as given in PubChem BioAssay (Tox21).
# Where “and” joins values, the source holds several entries; their conditions need not be identical. Equal values may be shown once. Records with an inconclusive call do not appear. Entries that show only a call come without a potency. Calls of active or inactive are those of the source. Calls come from the whole dose curve; as a rule, active = well fitted cell-killing curve with a large enough effect in the repeat runs; inconclusive = weak or mixed curves, or effect the other way; inactive = flat fitted curve, though single readings scatter.
# Assay: qHTS assay to identify small molecule antagonists of the retinoid acid receptor (RAR) signaling pathway - cell viability counter screen (AID 1159551); note: nearly all actives have a fitted effect of over 35% in size
# Conditions: C3RL4 cells viability, ATP luminescence (CellTiter-Glo), 6 h; series mostly up to 92.4 µM
# Excerpt: U.S. Tox21 Program National Center for Advancing Translational Sciences [NCATS] NIH Chemical Genomics Center [NCGC] U.S. Environmental Protection Agency [EPA] National Institutes of Environmental Health Sciences [NIEHS] National Toxicology Program [NTP] U.S. Food and Drug Administration [FDA] Tox21 Assay Overview: All-trans Retinoic acid (atRA) is the potent natural metabolite of retinol and plays an important role in normal embryonic development and maintenance of cellular phenotype in adult animals. atRA is the activating ligand for the retinoic acid receptors (RARs) which form heterodimers with retinoid X receptors (RXRs) on the retinoic acid response element (RARE). Through activation of the RAR/RXRs nuclear receptors, atRA regulates the transcription of a large number of protein-coding genes and regulatory RNAs. Intracellular levels of atRA are controlled by the retinol signaling pathway (RSP) that regulates the biosynthesis and catabolism of atRA to maintain physiological levels. Chemicals that interfere with the RSP can cause abnormal intracellular levels of atRA and therefore are potential developmental toxicants. To assess compounds for the potential adverse effect on embryonic development through interfering with retinol signaling, a cell-based RARE luciferase reporter gene assay was used. C3RL4 cell line (OARSA/CFSAN/FDA, Laurel, MD) was used to screen Tox21 10K compound library for identifying inhibitors of the RSP. Also cytotoxicity was assessed by determining the viability of cells based on the quantitation of ATP.
# Tox21 Assay Protocol Summary: C3RL4 cells were seeded at 1,000/well in 4 uL of assay medium into white solid 1,536-well tissue culture plates (Greiner Bio-One North America Inc. Monroe, NC) using a Multidrop Combi (Thermo Scientific, Waltham, MA) dispenser. After incubation at 37 C and 5% CO2 for an overnight, 23 nL of compounds dissolved in DMSO, positive control or DMSO only were transferred by a Pintool station (Kalypsys, San Diego, CA). One ul of 1 uM (final concentration) of Retinol was added right after the compound addition by using a Flying Reagent Dispenser (FRD) (Aurora Discovery, San Diego, CA). After 6 hr incubation at 37 C and 5% CO2, 5 uL of CellTiter-Glo reagent (Promega Corporation, Madison, WI) was added to each assay plate using an FRD. Luminescence was quantified on a ViewLux plate reader (PerkinElmer, Waltham, MA) after 30 min incubation at room temperature.
# Potency is the fitted concentration of half-maximal effect.
row,Compound,Potency
1,COc1cc(C(=O)NS(=O)(=O)c2ccccc2C)ccc1Cc1cn(C)c2ccc(NC(=O)OC3CCCC3)cc12,inactive
2,CCCCCCCC(=O)OCC,inactive
3,O=C[C@H](O)[C@H](O)[C@H](O)CO,inactive
4,C[C@@H]1CC[C@H]2C(C)(C)[C@H]3C[C@@]12CC[C@@]3(C)O,inactive
5,CC(C)(C)CC(C)(C)c1ccccc1O,54.8 µM (active)
6,CCOC(=O)CN,inactive
7,c1cc(OCC2CO2)cc(OCC2CO2)c1 (stereo not given),inactive
8,CCc1ccc(C)nc1,inactive
9,C#CC(O)CCC (stereo not given),inactive
10,CC(C)C(=O)OCc1ccccc1,inactive
11,CO[C@H]1C=CO[C@@]2(C)Oc3c(C)c(O)c4c(O)c(cc(O)c4c3C2=O)NC(=O)/C(C)=C\C=C/[C@H](C)[C@H](O)[C@@H](C)[C@@H](O)[C@@H](C)[C@H](OC(C)=O)[C@@H]1C,inactive
12,CC(C)=CC1CC(C)CCO1 (stereo not given),inactive
13,OCCN1CN(CCO)CN(CCO)C1,inactive
14,Brc1ccccn1,inactive
15,CC1CCCCC1,inactive
16,O=C1Nc2ccc(Cl)cc2[C@@](C#CC2CC2)(C(F)(F)F)O1,inactive
17,CN1CCN(C2Cc3ccccc3Sc3ccc(Cl)cc32)CC1 (stereo not given),inactive
18,CNCC[C@H](Oc1cccc2ccccc12)c1cccs1,inactive
19,CCCCCCCCC(C)=O,inactive
20,C/C=C/C=N/NC(=O)c1ccncc1,inactive

row,Compound,Potency
1,CC(C)N=C(N)/N=C(\N)Nc1ccc(Cl)cc1,inactive
2,CCc1c(C(=O)O)c(=O)cnn1-c1ccc(Cl)cc1,inactive
3,Cc1cncc(C)c1,inactive
4,Oc1ccc(-c2ccccc2)c(Cl)c1,inactive
5,CCCCOC(=O)C(C)CC (stereo not given),inactive
6,Brc1ccccc1-c1ccccc1,inactive
7,CN1[C@@H]2CC[C@@H]1CC(OC(=O)C(CO)c1ccccc1)C2 (stereo not given in full),inactive
8,CCCCCCCCCCCCCOP(=O)(O)O,inactive
9,Nc1cc(Cl)c([N+](=O)[O-])cc1O,inactive
10,CCCCN(CCCC)CCC(O)c1cc2c(Cl)cc(Cl)cc2c2cc(C(F)(F)F)ccc12 (stereo not given),inactive
11,CCCCCCCCCCCCCc1ccccc1,inactive
12,CCc1cccc(C)c1,inactive
13,CN(C)CCCN1c2ccccc2CCc2ccccc21,inactive
14,C=C[C@](C)(O)CC[C@@H]1[C@@]2(C)CCCC(C)(C)[C@@H]2CC[C@@]1(C)O,61.1 µM (active)
15,CCN=c1cc2oc3cc(NCC)c(C)cc3c(-c3ccccc3C(=O)OCC)c-2cc1C,60.9 µM (active) and 48.6 µM (active)
16,CC(C(O)c1ccccc1)N(C)CCOC(c1ccccc1)c1ccccc1 (stereo not given),inactive
17,Oc1cc2ccccc2cc1O,inactive
18,CC(C)(C)c1cc(CCC(=O)NCCCCCCNC(=O)CCc2cc(C(C)(C)C)c(O)c(C(C)(C)C)c2)cc(C(C)(C)C)c1O,inactive
19,C[C@]12CC[C@H]3C(=CCc4cc(O)ccc43)[C@@H]1CCC2=O,inactive
20,O=C1c2c(O)ccc([N+](=O)[O-])c2C(=O)c2c([N+](=O)[O-])ccc(O)c21,48.1 µM (active)
